Values joined by “and” are separate entries in the source; they are usually repeats but may differ in a detail not shown here. Identical values can stand only once. Records with an inconclusive call do not appear. Active and inactive are the calls of the source. Calls follow the shape of the dose curve; as a rule, active = well fitted curve in the direction sought with a large enough effect; inconclusive = small, poorly fitted or top-dose-only effect, or another doubt; inactive = no such curve, though single readings can be large or run the other way.
% is scaled to controls: 0 for no effect and ±100 for the full control effect.

The nature of the assay: qHTS Assay for Identifying Gametocytocidal Compounds (AID 743244).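 Also: actives lower the fluorescent signal which means gametocytes are killed.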 The following applies: P. falciparum 3D7 stage III-V gametocytes, alamarBlue, 72 h; max response: active compounds read low. The gist of the method: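 In this qHTS viability screen, late-stage 3D7 gametocytes are incubated with compound for 72 h, then with alamarBlue for 24 h; reduced resorufin fluorescence marks killing.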
In general terms: Quantitative high-throughput screening tests each substance at several concentrations.
As to `CCCCCCCCCCCC(=O)N(CCO)CCO`, the max response was 11.9% (inactive).

On to `COc1ccc(C(=O)CCC(=O)O)c2ccccc12`, for which the max response was -11.7% (inactive).

Consider `O=C(CCCN1CCC(C(=O)c2ccc(F)cc2)CC1)c1ccc(F)cc1`, for which the max response was 18.4% (inactive).

For the compound `Cc1c(C)c2c(c(C)c1OC(=O)CCC(=O)O)CC[C@@](C)(CCC[C@H](C)CCC[C@H](C)CCCC(C)C)O2`, the max response is -1.05% (inactive).

On to `CC(=O)Oc1cccc2c1C(=O)c1c(OC(C)=O)cc(C(=O)O)cc1C2=O`, for which the max response is -7.57% (inactive).

For `C[N+]1(C)[C@@H]2CC(OC(=O)C(O)(c3cccs3)c3cccs3)C[C@H]1[C@@H]1O[C@@H]12` (some centres undefined), the max response was 8.38% (inactive).

On to `C=C1CC[C@H](O)CC1=C/C=C1\CCC[C@]2(C)[C@@H]([C@H](C)CCCC(C)(C)O)CC[C@@H]12`, for which the max response is -5.02% (inactive).

In the case of `Cc1cccc(Nc2ncccc2C(=O)O)c1C`, the max response is 39.6% (inactive).

Turning to `CCOC(=O)c1c[nH]c2cc(OCC(C)C)c(OCC(C)C)cc2c1=O`, the max response was -10.7% (inactive).

With `C[C@H](CCCC(C)(C)O)[C@H]1CC[C@H]2[C@@H]3CC=C4C[C@@H](O)CC[C@]4(C)[C@H]3CC[C@]12C`, the max response is -7.2% (inactive).

As to `N=C(N)n1cccn1`, the max response was 13.6% (inactive).

`CN[C@@H]1[C@@H](O)[C@@H](O[C@@H]2[C@@H](O)[C@H](O[C@H]3O[C@H](CN)[C@@H](O)[C@H](O)[C@H]3O)[C@@H](N)C[C@H]2NC(=O)C(O)CN)OC[C@]1(C)O` (some centres undefined): the max response is 16.8% (inactive).

For `CC(C)(C)c1ccc2c(S(=O)(=O)O)c(C(C)(C)C)ccc2c1`, the max response is 10.3% (inactive) and 35.8% (inactive).

In the case of `NC(=O)[C@@H]1CCCN1C(=O)[C@H](Cc1cnc[nH]1)NC(=O)[C@@H]1CCC(=O)N1`, the max response is 7.17% (inactive).

As for `O=C(O)CN(CC(=O)O)CC1=CC2C(=CC1=O)Oc1cc(O)c(CN(CC(=O)O)CC(=O)O)cc1C21OC(=O)c2ccccc21` (centres undefined), the max response was 5.31% (inactive).

For the compound `CC(=O)[O][Al][O]C(C)=O`, the max response was -11.1% (inactive).

As to `CC(C)(O/N=C(\C(=O)N[C@@H]1C(=O)N2C(C(=O)[O-])=C(C[n+]3ccccc3)CS[C@H]12)c1csc(N)n1)C(=O)O`, the max response was 20.4% (inactive).

`CCN1C(=O)NC(c2ccccc2)C1=O` (centres undefined): the max response is 13.2% (inactive).

`NC[C@H]1O[C@H](O[C@H]2[C@H](O)[C@@H](O[C@H]3O[C@H](CO)[C@@H](O)[C@H](N)[C@H]3O)[C@H](N)C[C@@H]2N)[C@H](O)[C@@H](O)[C@@H]1O`: the max response was 19.4% (inactive).

Turning to `CN(Cc1ccccc1)Cc1ccccc1`, the max response was 1.68% (inactive).

Regarding `CC(=O)OCC(=O)[C@@]1(O)CC[C@H]2[C@@H]3CCC4=CC(=O)CC[C@]4(C)C3=CC[C@@]21C`, the max response is -8.18% (inactive).

Take `CC(=NCc1ccccc1)c1ccccc1O`: the max response is -2.19% (inactive).

In the case of `Nc1nc(NC2CC2)c2ncn([C@@H]3C=C[C@@H](CO)C3)c2n1`, the max response was 15.8% (inactive).

As for `COC1[C@@H](O[C@@H]2O[C@H](C)[C@@H](O[C@H]3C[C@@](C)(O)[C@H](OC(=O)CC(C)C)[C@H](C)O3)[C@H](N(C)C)[C@H]2O)[C@@H](CC=O)C[C@@H](C)[C@@H](O)/C=C/C=C/C[C@@H](C)OC(=O)C[C@H]1OC(C)=O` (some centres undefined), the max response is 6% (inactive).

(Values after PubChem BioAssay (NCATS).)
